Shown are actives, neighbours in structure and some others; about 2.8% of the full set was active somewhere.
Fam108B counter = blocks mouse Fam108B hydrolase in RBBP9 counter-screen. recombinant Fam108B, FP-Rh probe fluorescence polarization. inhibition, % at 9.51 µM. 300,000 tested, 0.33% active. AID 1947;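 active means inhibition above the screen mean inhibition plus 3 SD, computed separately per campaign, cut at about 18% in these data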;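 further: inhibitors lower polarization as less probe binds the enzyme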
PAFAH2 FP inh = inhibitors of human PAFAH2 | Q99487 | recombinant PAFAH2, FP-rhodamine activity probe, fluorescence polarization | inhibition, % at 3.39 µM | 340,000 tested, 0.99% active | AID 492956;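 active means inhibition above the mean over all tested compounds plus 3 SD, cut at about 30% in these data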;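 further: inhibitors block probe labeling of enzyme so polarization drops; 0% = enzyme with DMSO and 100% = wells lacking PAFAH2 protein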
PAFAH1B3 FP inh = PAFAH1B3 (human) inhibition; recombinant PAFAH1B3, FP-rhodamine probe, fluorescence polarization; Q15102; 340,000 tested, 0.28% active; inhibition, % at 3.39 µM;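 active means inhibition above the screen-wide average of all tested compounds plus 3 SD, cut at about 25% in these data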;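 further: 0% = enzyme with DMSO only and 100% = wells lacking PAFAH1B3 protein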
Target sequence (Q15102 whole entry, looked up): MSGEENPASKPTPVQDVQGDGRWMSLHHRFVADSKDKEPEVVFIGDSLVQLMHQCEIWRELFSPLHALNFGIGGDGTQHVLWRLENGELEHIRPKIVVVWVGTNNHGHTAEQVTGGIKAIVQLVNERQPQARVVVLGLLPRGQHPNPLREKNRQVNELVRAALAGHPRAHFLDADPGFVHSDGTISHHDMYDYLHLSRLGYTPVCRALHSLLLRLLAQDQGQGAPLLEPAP
PME-1 primary = blocks human protein phosphatase methylesterase 1. Q9Y570. recombinant PME-1, FP-Rh probe fluorescence polarization. inhibition, % at 5.9 µM. 320,000 tested, 0.53% active. AID 2130;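 active means inhibition above the campaign mean of all compounds plus 3 SD, cut at about 26% in these data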;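 further: competitive labeling of PME-1 active site by serine hydrolase directed probe; 0% = PME-1 with DMSO and 100% = wells lacking PME-1 enzyme; inhibitors block probe labeling so polarization falls and inhibition rises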
PAFAH1B2 FP inh = inhibitors of human PAFAH1B2; AID 492953; 340,000 tested, 1.2% active; inhibition, % at 3.39 µM; recombinant PAFAH1B2, FP-rhodamine activity probe, fluorescence polarization; P68402;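 active means inhibition above the mean of all tested compounds plus 3 SD, cut at about 24% in these data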;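 further: 0% = enzyme with DMSO and 100% = wells lacking PAFAH1B2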
Target sequence (P68402 whole entry, looked up): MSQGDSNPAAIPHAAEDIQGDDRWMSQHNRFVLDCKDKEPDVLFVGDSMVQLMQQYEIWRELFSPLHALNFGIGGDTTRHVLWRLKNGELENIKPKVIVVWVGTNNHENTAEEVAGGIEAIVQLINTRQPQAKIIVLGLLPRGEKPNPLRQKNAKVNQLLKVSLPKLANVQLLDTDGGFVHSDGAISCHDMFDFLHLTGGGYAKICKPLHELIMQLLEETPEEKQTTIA
pPAFAH FP inh = inhibitors of human plasma PAF acetylhydrolase (pPAFAH); Q13093; recombinant pPAFAH, FP-rhodamine probe fluorescence polarization; inhibition, % at 3.39 µM; 330,000 tested, 1.5% active;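 active means inhibition above the mean inhibition across the screen plus 3 SD, cut at about 25% in these data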;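 further: inhibitors block binding of the rhodamine activity-based probe so polarization drops; 0% = enzyme with DMSO and 100% = wells lacking pPAFAH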
* = called active by the depositor; / = not tested or not shown; ! = not active in a repeat.

SMILES	Fam108B counter	PAFAH2 FP inh	PAFAH1B3 FP inh	PME-1 primary	PAFAH1B2 FP inh	pPAFAH FP inh
C=C(CN(C)C)C(=O)c1cc(OC)c(OC)cc1OC	/	-6	6	/	0	/
CC1=C(CC(=O)O)c2cc(F)ccc2/C1=C/c1ccc(S(C)=O)cc1 (centres undefined)	-2	4	7	-6	3	1
COc1ccc(S(=O)(=O)Nc2cccc(-c3ccc(N4CCCCCC4)nn3)c2)c(OC)c1	-15	-7	-8	1	0	5
O=C(CCc1ccccc1)NC(c1cccs1)c1cc(Cl)c2cccnc2c1O (centres undefined)	/	2	14	/	8	/
CN(C)c1ccc2cc(S(=O)(=O)O)cc(O)c2c1	/	38*	52*	/	38*	/
O=C(COC(=O)c1ccc(OC(F)(F)F)cc1)Nc1ncccn1	/	15	-1	/	1	25*
O=[N+]([O-])c1ccc(C=Nc2ccc(Cl)c([N+](=O)[O-])c2)s1	/	60*	16	/	13	/
CCCN(CCC)C(=O)c1cc([N+](=O)[O-])cc2c1-c1ccc([N+](=O)[O-])cc1C2=C(C#N)C#N	7	/	/	10	/	7
CN1CCN(S(=O)(=O)c2ccc(Cl)cc2)CC1	0	-1	11	-10	25*!	-9
COc1ccc(C(=O)OCC(=O)c2ccc(Br)s2)c(OC)c1	-2	30*	0	-2	-1	6
O=C(O)c1ccc(-n2cccc2/C=C2/SC(=O)N(CC(=O)N3CCCC3)C2=O)cc1	14	38*	23	-18	12	34*
COC1=CC(=O)c2c(ccc3ncnc(N)c23)C1=O	/	48*	69*	/	22	/
O=C(O)c1ccc(Cl)c(S(=O)(=O)Nc2ccc(OCc3ccccc3)cc2)c1	-1	-9	8	-2	26*	9
O=C(CSc1ccc(-c2ccco2)nn1)c1ccccc1	4	0	4	0	-2	34*
O=C1OC[C@@H]2CCCN2C(=O)[C@@H](CC(=O)N(CCO)Cc2ccccc2)C/C=C\C[C@H]1Cc1ccc(F)cc1	/	12	5	/	34*	9
Cc1ccc(Cc2cnc(N3C(=N)SC(C)C3=O)s2)cc1 (centres undefined)	1	13	-6	3	75*	25*
CN(CC(=O)Nc1ccc(F)cc1)C(=O)c1cc(-c2ccco2)nc2ccccc12	0	6	-3	-4	3	27*
O=C(NNC(=O)c1cc([N+](=O)[O-])ccc1Cl)c1cccnc1	/	4	8	/	1	/
Cc1ccc(NC(=O)C2CCN(S(=O)(=O)c3ccc(C(C)(C)C)cc3)CC2)cc1S(=O)(=O)N1CCOCC1	/	-21	-4	/	-7	/
O=C(COC(=O)c1ccc(Br)o1)Nc1cccc(S(=O)(=O)N2CCCCC2)c1	/	23	2	/	4	10
CCc1ccc[n+](-c2[nH]c(=O)sc2/C=N/N=C(\[O-])CCn2c3ccccc3c3ccccc32)c1	3	8	1	4	2	10
COc1ccccc1-c1ccc(/C=C2\C=CC(=O)O2)o1	0	/	/	5	/	26*
Cc1ccc(CSc2nnc(NC(=O)C3COc4ccccc4O3)s2)cc1 (centres undefined)	2	10	12	-3	31*	6
COc1cc([C@@H]2CC=C(C(=O)O)[C@H](c3ccc(Cl)cc3)N2S(=O)(=O)c2ccc(C)cc2)cc(OC)c1OC	-3	-13	13	0	-2	-1
O=C(COC(=O)c1ccc2ncsc2c1)Nc1cc([N+](=O)[O-])ccc1Cl	/	8	-11	3	-8	-2
SMILES	Fam108B counter	PAFAH2 FP inh	PAFAH1B3 FP inh	PME-1 primary	PAFAH1B2 FP inh	pPAFAH FP inh
COc1cccc(C(=O)OCC(=O)Nc2sc3c(c2C(N)=O)CCC3)c1O	/	19	5	-2	4	28*
O=C(O)c1ccc(NCc2ccc3c(c2)OCO3)cc1	5	2	-2	3	25*	-4
C=CCSC1=N/C(=C\c2sccc2C)C(=O)S1	0	7	5	-5	0	1
COc1ccc(CC(=O)Nc2cc(Cl)ccc2C(=O)O)cc1	3	1	7	-3	2	-4
CC(=O)/C(=N\Nc1ccccc1)Sc1nncn1C	1	6	6	7	7	-1
COC(=O)c1c[nH]n2c(=O)c(Cl)c(C)nc12	8	-4	-3	-2	3	-1
CC(C(=O)O)N1C(=O)C2C3c4ccccc4C(c4ccccc43)[C@@H]2C1=O (some centres undefined)	3	1	4	-1	6	-2
Cc1cccc(-n2cc(-c3ccccc3)c3c(=O)[nH]cnc32)c1	-2	4	7	0	-4	30*
COc1cc(NC(=O)CN(c2cc(C)cc(C)c2)S(=O)(=O)c2c(C)[nH]c(=O)[nH]c2=O)cc(OC)c1	0	1	6	-4	3	25*
Cc1cc(/C=N/n2cnnc2)c(C)n1-c1ccc(OCc2ccccc2F)cc1	-2	1	9	0	0	27*
CC(c1ccccc1)n1c(N2CCN(C)CC2)nc2c1c(=O)[nH]c(=O)n2C (centres undefined)	1	-3	4	-7	5	-9
Cc1ccc(/C=N/n2c(COc3ccccc3)n[nH]c2=S)cc1	0	-3	6	9	10	3
CN(Cc1cccs1)C(=O)CCNS(=O)(=O)c1ccc(Br)cc1	/	10	14	2	32*	4
CCC1CCCCN1CCCNC(=O)C1CCCN(c2ncnc3c2nc2n3CCCCC2)C1 (centres undefined)	-4	11	0	-4	3	-1
Cc1ccc(S(=O)(=O)NCCC(=O)NCCOc2ccccc2)cc1	/	-1	3	/	3	/
COc1ccc(CNC(=O)C2=CC(c3ccc(OC)cc3)=NS(=O)(=O)N2C)cc1	-1	-1	3	5	-4	0
Cc1sc2ncn(CC(=O)NCc3ccco3)c(=O)c2c1-c1ccc(F)cc1	-4	-2	1	1	-3	17
CC(=O)c1ccc(S(=O)(=O)N(C)C(C)CCc2ccco2)cc1 (centres undefined)	/	2	7	/	6	/
COc1ccc(-n2nc(C(=O)O)cc2-c2ccccc2)cc1	-2	1	-2	6	2	2
O=C(O/N=C/c1ccc2c(c1)OCO2)c1ccccc1Cl	5	/	/	3	/	37*
CCN(CCO)c1nc(SC)nc2c1sc1nc(-c3ccco3)c3c(c12)CCC3	5	0	-3	-5	-1	32*
